27 compounds from PubChem BioAssay AID1740 (National Center for Advancing Translational Sciences (NCATS), 2009) can be followed below.

Results filed as inconclusive are left out. Values without a mark were called inactive. Active and inactive are the calls of the source. Calls come from the whole dose curve; as a rule, active = well fitted activation curve with a large enough effect; inconclusive = small, poorly fitted or top-dose-only effect; inactive = no such curve, though single readings can be large or run the other way.

The nature of the assay: Confirmation Concentration-Response Assay for Enhancers of SMN2 Splice Variant Expression. To be noted: HEK293 SMN2-exon7-luciferase splicing reporter, luminescence, 30-36 h; series mostly up to 46.1 µM; activation: at the top concentration. The text has this:
NIH Chemical Genomics Center [NCGC] NIH Molecular Libraries Probe Production centers Network [MLPCN] MLPCN Grant: R03 MH084179-01 Assay Submitter (PI): Elliot Androphy NCGC Assay Overview: Spinal muscular atrophy (SMA) is caused by insufficient levels of the survival motor neuron protein SMN. The SMN locus on chromosome 5q13 contains two inverted copies of SMN called SMN1 and SMN2 which are 99% identical at the amino acid level. SMN1 is a fully functional protein and SMN2 skips exon 7 90% of the time. Skipping of exon 7 produces non-functional protein product. 10% of the SMN2 protein includes exon 7 and is fully functional. In the SMA disease state, mutations in the SMN1 locus are the cause of the disease state. Because only 10% of SMN2 is of the fully functional form, it is not sufficient to overcome the deficiency produced by the loss of the SMN1 product. A therapy that either increase the amount of SMN2 product made or to increase the inclusion of exon 7 has been proposed for the treatment of SMA. We have designed an assay to identify small molecules that can increase the amount of functional SMN2 product by appending a luciferase reporter gene after the native SMN2 gene, such that inclusion of exon 7 in the expressed product places the luciferase sequence in frame, thus generating functional luciferase enzyme.
NCGC Assay Protocol Summary: This screen utilizes a luciferase reporter gene assay, combining the promoter with the major portion of the native SMN2 cDNA (exons 1 -7, intron 8 , exon 8 fused to luciferase) stably expressed in HEK293 cells. Compounds that increase luciferase signal presumably enhance expression of the functional SMN2 splice variant. Passaging media contained DMEM w/ glutamax (+phenol red) 10% FCS, 1x pen/strep, 200 ug/ml hygro, 1x sodium pyruvate. Assay media contained DMEM w/ glutamax (-phenol red) 10% FCS, 1x pen strep, 1x pyruvate Sequence, Parameter, Value, Description (1) Cells, 5 uL, 2000 cells/well, 1536 TC treated White solid bottom plate (2) Time, 10-12 hours, 37C 5% CO2 (3) Compound, 23 nl, MLSMR Library (4) Control Compound, 23 nL, Sodium butyrate st 4.5mM (final) conc (5) Time, 30-36 hours, 37C 5% CO2 (6) Reagent, 3 ul, One Glo (TM) from Promega (7) Time, 5-15 minutes, Room temp (8) Detector, Viewlux: luminescent read, 60 second integration, high speed 2x binning Keywords: Spinal muscular atrophy, SMA, SMN2, high throughput screening, MLSMR, MLPCN, NIH Roadmap, qHTS and NCGC
Take `O=c1[nH]c(=O)n(C2CCCO2)cc1Br` (configuration not stated): the “activation” value was -5.56% [at 22.7 µM].

As for `Clc1ccc(-c2nnc(-c3ccccc3)nc2N2CCSCC2)cc1`, the activation is 6.97% [at 9.48 µM].

For the compound `CCCSc1nnc2c(n1)OC(c1sccc1C)Nc1ccccc1-2` (configuration not stated), the Potency is 2000 nM (active).

Consider `Cc1ccc(C2c3c(oc4ccccc4c3=O)C(=O)N2CCCN2CCOCC2)o1` (configuration not stated), for which the “activation” value was 14.5%.

For the compound `Cc1nnc(-c2ccccc2)[nH]c1=O`, the “activation” value is -2.84% [at 22.7 µM].

For the compound `O=[N+]([O-])c1ccc(-c2nnc(-c3ccccc3)c(NCCCO)n2)cc1`, the “activation” value is 23.6% [at 22.7 µM].

For the compound `NC(=O)N1c2ccccc2C=Cc2ccccc21`, the “activation” value is -12.8%.

Consider `Clc1ccc(-c2nnc(-c3ccccc3)c(N3CCSCC3)n2)cc1`, for which the “activation” value is -1.83% [at 22.7 µM].

Take `O=C(Cc1c(F)cccc1Cl)N1CCN(C(=O)c2ccco2)CC1`: the “activation” value is -5.31%.

For `COC(=O)C1=C(C)NC(=O)/C1=C\c1cc(C)n(-c2ccccc2F)c1C`, the “activation” value was -7.59%.

On to `c1ccc(-c2nnc(-c3ccccc3)c(-c3c[nH]c4ccccc34)n2)cc1`, for which the “activation” value is 4.63% [at 22.7 µM].

For `CCC1=Nc2ccccc2-c2nnc(SC)nc2O1`, the “activation” value is -6.69% [at 22.7 µM].

For the compound `CCCCOC(C)n1cc(F)c(=O)[nH]c1=O` (configuration not stated), the “activation” value is -17.1% [at 22.7 µM].

`Cc1[nH]c2ccccc2c1-c1nc(-c2ccc(Cl)cc2)nnc1-c1ccccc1`: the “activation” value was 13.1% [at 22.7 µM].

As to `CCCSc1nnc(Sc2nnnn2-c2ccccc2)s1`, the “activation” value was -84.7%.

In the case of `FC(F)(F)c1cccc(Oc2nc(-c3ccccc3)nnc2C(F)(F)F)c1`, the “activation” value is -14.5% [at 22.7 µM].

Consider `Cc1ccc(-c2nnc(-c3ccccc3)c(N3CCOCC3)n2)cc1`, for which the activation is 3.26% [at 9.48 µM].

For the compound `Clc1nc(NCc2cccs2)c2[nH]cnc2n1`, the “activation” value is -49.8%.

As for `Fc1ccc(Oc2nc(-c3ccccc3)nnc2C(F)(F)F)cc1`, the “activation” value was -16.3% [at 22.7 µM].

As to `c1coc(CNc2ncnc3ccccc23)c1`, the “activation” value was -53.2%.

`FC(F)C(F)(F)C1=CC(c2cccs2)=NCCN1`: the “activation” value is 0.924%.

Turning to `O=[N+]([O-])c1ccc(-c2nnc(-c3ccccc3)c(N3CCOCC3)n2)cc1`, the “activation” value is -27% [at 22.7 µM].

Consider `COc1ccc(-c2csc(N3CCC(c4ccccc4)CC3)n2)cc1`, for which the “activation” value is -18% [at 22.7 µM].

For `Brc1nc2ncnc(NCc3ccco3)c2[nH]1`, the “activation” value was -18%.

Consider `COC(=O)C1=C(CN2CCc3ccccc32)NC(=O)NC1c1cc(C)ccc1C` (configuration not stated), for which the “activation” value was -40.4%.

For the compound `Cc1ccc(-c2csc(N3CCC(NS(=O)(=O)c4ccc5c(c4)OCCO5)CC3)n2)cc1`, the “activation” value was -59.4% [at 22.7 µM].

Take `OCCCNc1nc(-c2ccc(Cl)cc2)nnc1-c1ccc(Br)cc1`: the “activation” value is -29.8% [at 22.7 µM].
